We go through 36 molecules from PubChem BioAssay.

Activity calls are given as the source filed them. Unless noted, the rule behind the calls is not given here.

One assay in a line: ATP-based viability of Huh7 replicon cells – cell-based, CellTiter-Glo luminescence, basal, 48 h, cytotoxicity control for HCV replication inhibitor project, primary screen (AID 1143).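 Note: Huh7 hepatoma cells carrying a hepatitis C replication reporter with no stimulus; test concentration not given here.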 Particulars: higher = more signal, called active from +8 up or from −8 down. A general note: In antiviral work, replicon cells carry a viral genome segment that copies itself.
For the molecule `COc1ccc(CCN2C(=O)[C@@]3(c4ccc([N+](=O)[O-])cc4)CC(=O)N(C4CCCCC4)[C@@H]3c3ccc(CO)cc32)cc1`, the z-score was 0.443 (inactive). Regarding `O=C(O)[C@@]1(CCS(=O)(=O)c2ccccc2)COC(c2ccc(OCCCO)cc2)=N1`, the z-score was 0.122 (inactive). For the molecule `CC(C)C[C@@H]1NC(=O)[C@H]2C[C@@H](C(=O)NCCCCCCN)[C@@H](c3ccc(O)cc3)N2C1=O`, the z-score was -0.875 (inactive). The same measure, in the same setting: then `CCCC[C@H]1OB(O)C[C@H]2C1=C(COc1ccccc1)C[C@H]1C(=O)N(C)C(=O)[C@H]12`, with -0.348 (inactive); and `O=C1O[C@H](c2ccccc2)[C@H](c2ccccc2)N2[C@H]1[C@@H](C(=O)N1CCN(c3ncccn3)CC1)[C@]1(C(=O)Nc3ccc(C#CC4=CCCCC4)cc31)[C@H]2c1ccc(O)cc1`, with -2.01 (inactive); and `C#CCN(CC=C(C)C)[C@H](CO)c1ccccc1`, with -4.16 (inactive).

On to `Cc1ccc(S[C@]2(C(=O)NCCN3CCOCC3)CC(=O)N(Cc3ccccc3Cl)[C@@H]2c2ccc(CO)cc2)cc1`, for which the z-score was -2.93 (inactive). Still for that read-out and setting: to `O=C1NC(=O)C2C1C=CC(C(O)Cc1ccccc1)N2Nc1ccc(Cl)cc1Cl` (stereo not given) belongs -0.0389 (inactive); to `C=CCOC(=O)[C@@H]1[C@H]2C(=O)O[C@H](c3ccccc3)[C@H](c3ccccc3)N2[C@H](c2ccc(OCCOC(=O)[C@@H]3C[C@@H]4C(=O)N5CCC[C@H]5C(=O)N4[C@@H]3c3ccc(O)cc3)cc2)[C@@]12C(=O)Nc1ccc(I)cc12`, -1.51 (inactive).

A short description of a further assay: Pseudomonas biofilm growth suppression – PAO1 strain, BacTiter-Glo luminescence, LB-PBS, primary screen (AID 1144). Particulars: P. aeruginosa PAO1 biofilm, 12 h, higher = more signal.
As to `C=C(C)C1C(=C)CN([C@H](CO)c2ccccc2)C1=O` (stereo not given in full), the z-score was -0.65 (inactive). Same read-out and setting: then `COc1ccc(C(O)C2C=CC3C(=O)N(c4ccccc4)C(=O)C3N2Nc2ccccc2F)cc1OCc1ccccc1` (stereo not given), with -0.547 (inactive); and `COCCCNC(=O)[C@@]1(Cc2ccccc2)N=C(c2ccc(OCCCO)cc2)O[C@H]1c1ccccc1`, with 0.669 (inactive); and `CC(C)C(CO)N1C(=O)[C@@H]2[C@H]3C(=O)OCC=C[C@H]3OC23C=CCN(C(C)C)C(=O)[C@@H]13` (stereo not given in full), with -0.1 (inactive).

Regarding `[N-]=[N+]=Nc1ccccc1[C@H]1OC(c2ccc(OCCCO)cc2)=N[C@@]1(Cc1ccccc1)C(=O)O`, the z-score is -0.0839 (inactive). For `Cc1ccc(S[C@]2(C(=O)NC(C)C)CC(=O)N(Cc3ccccc3Cl)[C@@H]2c2ccc(CO)cc2I)cc1`, the z-score was 0.248 (inactive). For the molecule `CN(C)CCCCCCNC(=O)[C@@H]1C[C@@H]2C(=O)N[C@@H](CCCCN)C(=O)N2[C@@H]1c1cccc(OCCO)c1`, the z-score is -1.19 (inactive).

`CC(C)(C)OC(=O)CC[C@]12N=C(c3ccc(OCCCO)cc3)O[C@H]1c1ccccc1N(CCS(=O)(=O)c1ccccc1)C2=O`: the z-score is -0.556 (inactive).

On to `COCCn1c(C(=O)N2CCCC2)cc2c1C[C@H]1CN(C(=O)c3ccccc3)[C@@](Cc3ccc(F)cc3)(C(=O)OC)[C@@H]21`, for which the z-score was -0.727 (inactive).

For `CC1CC/C=C\[C@H]2OC34C=CCN(C(C)(C)C)C(=O)[C@H]3N(CCCCCCO)C(=O)[C@@H]4C2C(=O)O1` (stereo not given in full), the z-score was 0.0917 (inactive). Take `COCCOC(=O)N1C(=O)[C@@]2(c3cc(C#Cc4ccc(OC)cc4)ccc31)[C@H](C(N)=O)[C@H]1C(=O)O[C@H](c3ccccc3)[C@H](c3ccccc3)N1[C@@H]2c1ccccc1OCCO`: the z-score was -0.438 (inactive). Same read-out and setting: then `O=C1OCCC/C=C\[C@H]2OC34C=CCN(c5ccc6ccccc6c5)C(=O)[C@H]3N(CCCCCCO)C(=O)[C@@H]4C12` (stereo not given in full), with -1.7 (inactive); and `COc1ccc([C@H]2C[C@H]3C(Br)=C[C@@H]2C(=O)[C@]32CO2)cc1`, with 1.11 (inactive); and `COCCOC(=O)N1C(=O)[C@@]2(c3cc(C#CCCO)ccc31)[C@H](c1ccc(OCCO)cc1)N1[C@H](c3ccccc3)[C@H](c3ccccc3)OC(=O)[C@H]1[C@@H]2C(=O)N1CCN(c2ncccn2)CC1`, with 0.97 (inactive). The same measure, in the same setting: then `Cc1ccc(C(C)CC(O)C2C=CC3C(=O)N(C)C(=O)C3N2NC(=O)OC(C)(C)C)o1` (stereo not given), with 0.399 (inactive); and `C=CC[C@@]1(C(=O)N(C)C)N=C(c2ccc(OCCCO)cc2)O[C@@H]1c1ccccc1N=[N+]=[N-]`, with 0.557 (inactive). Same read-out and setting: then `COCCOC(=O)N1C(=O)[C@@]2(c3cc(C#CCCO)ccc31)[C@H](C(=O)Nc1nc3ccccc3s1)[C@H]1C(=O)O[C@H](c3ccccc3)[C@H](c3ccccc3)N1[C@@H]2c1ccc(OCCO)cc1`, with -1.05 (inactive); and `O=C(c1ccccc1)N1Cc2ccccc2[C@@H]2OC(c3ccc(OCCCO)cc3)=N[C@]2(Cc2ccccc2)C1=O`, with -0.554 (inactive); and `NCCCCCNC(=O)[C@@H]1C[C@@H]2C(=O)N[C@@H](Cc3ccccc3)C(=O)N2[C@@H]1c1cccc(OCCO)c1`, with 0.205 (inactive).

With `COc1ccc([C@H]2OC[C@@H]3CC4(CC=CC4)C(=O)N32)cc1`, the z-score is 0.25 (inactive). Still for that read-out and setting: then `CN1C(=O)C2C=CC(C(O)Cc3ccccc3)N(Nc3ccccc3)C2C1=O` (stereo not given), with -1.16 (inactive). On the same count and under the same terms, then `[N-]=[N+]=NCc1ccccc1[C@@H]1OC(c2ccc(OCCCO)cc2)=N[C@]1(Cc1ccccc1N=[N+]=[N-])C(=O)N1CCOCC1`, with 0.103 (inactive); and `COc1ccc(CCNC(=O)[C@@]2(Sc3ccc(C)cc3)CC(=O)N(C3CCCCC3)[C@@H]2c2ccc(CO)cc2I)cc1`, with -0.382 (inactive); and `[N-]=[N+]=NCc1ccccc1[C@@H]1OC(c2ccc(OCCCO)cc2)=N[C@]1(CCS(=O)(=O)c1ccccc1)C(=O)NCc1ccccc1`, with 0.0656 (inactive).

Turning to `O=C1OCC=C[C@H]2OC34C=CCN(CCN5CCOCC5)C(=O)[C@H]3N(CCCO)C(=O)[C@@H]4[C@@H]12` (stereo not given in full), the z-score was -0.0222 (inactive). Still for that read-out and setting: to `CCc1oc(CC[C@@H](CO)NC(=O)NCCn2cc(C3(O)CCCCC3)nn2)c(C(=O)OC)c1C(=O)OC` belongs 0.73 (inactive). Consider `COC(=O)[C@@]1(Cc2ccc(F)cc2)[C@H]2c3cc(C(=O)N(C)C)n(Cc4nc5ccccc5[nH]4)c3C[C@H]2CN1C(=O)c1ccccc1`, for which the z-score is 0.528 (inactive). Take `COc1ccc(CCN2C(=O)[C@@]3(c4ccc([N+](=O)[O-])cc4)CC(=O)N(C4CCCCC4)[C@@H]3c3ccc(CO)cc32)cc1`: the z-score was 0.0718 (inactive). In the case of `O=C(O)[C@@]1(CCS(=O)(=O)c2ccccc2)COC(c2ccc(OCCCO)cc2)=N1`, the z-score is 1.98 (inactive).

As to `CC(C)C[C@@H]1NC(=O)[C@H]2C[C@@H](C(=O)NCCCCCCN)[C@@H](c3ccc(O)cc3)N2C1=O`, the z-score is 0.469 (inactive). `CCCC[C@H]1OB(O)C[C@H]2C1=C(COc1ccccc1)C[C@H]1C(=O)N(C)C(=O)[C@H]12`: the z-score is 1.04 (inactive). Consider `O=C1O[C@H](c2ccccc2)[C@H](c2ccccc2)N2[C@H]1[C@@H](C(=O)N1CCN(c3ncccn3)CC1)[C@]1(C(=O)Nc3ccc(C#CC4=CCCCC4)cc31)[C@H]2c1ccc(O)cc1`, for which the z-score was -0.134 (inactive). On the same count and under the same terms, then `C#CCN(CC=C(C)C)[C@H](CO)c1ccccc1`, with -0.215 (inactive); and `Cc1ccc(S[C@]2(C(=O)NCCN3CCOCC3)CC(=O)N(Cc3ccccc3Cl)[C@@H]2c2ccc(CO)cc2)cc1`, with -1.98 (inactive); and `O=C1NC(=O)C2C1C=CC(C(O)Cc1ccccc1)N2Nc1ccc(Cl)cc1Cl` (stereo not given), with -0.171 (inactive).

Take `C=CCOC(=O)[C@@H]1[C@H]2C(=O)O[C@H](c3ccccc3)[C@H](c3ccccc3)N2[C@H](c2ccc(OCCOC(=O)[C@@H]3C[C@@H]4C(=O)N5CCC[C@H]5C(=O)N4[C@@H]3c3ccc(O)cc3)cc2)[C@@]12C(=O)Nc1ccc(I)cc12`: the z-score was -1.72 (inactive).
